What was measured:
Test in all cases: DAPPL (digital affinity profiling via proximity ligation, sequencing); 10 mM Tris-HCl pH 7.5, 50 mM NaCl, 1 mM DTT, 4% glycerol, room temperature, 30 min; GST-TFs on glutathione beads, 16-mer random dsDNA library, 0.1% formaldehyde crosslink after washing; high values mean tight binding
Details in all cases: protein: recombinant; tags: N-terminal GST; dsDNA, one strand shown
[1] = target: T1, FLI1 (Homo sapiens, UniProt Q01543 1-452)
T1 sequence: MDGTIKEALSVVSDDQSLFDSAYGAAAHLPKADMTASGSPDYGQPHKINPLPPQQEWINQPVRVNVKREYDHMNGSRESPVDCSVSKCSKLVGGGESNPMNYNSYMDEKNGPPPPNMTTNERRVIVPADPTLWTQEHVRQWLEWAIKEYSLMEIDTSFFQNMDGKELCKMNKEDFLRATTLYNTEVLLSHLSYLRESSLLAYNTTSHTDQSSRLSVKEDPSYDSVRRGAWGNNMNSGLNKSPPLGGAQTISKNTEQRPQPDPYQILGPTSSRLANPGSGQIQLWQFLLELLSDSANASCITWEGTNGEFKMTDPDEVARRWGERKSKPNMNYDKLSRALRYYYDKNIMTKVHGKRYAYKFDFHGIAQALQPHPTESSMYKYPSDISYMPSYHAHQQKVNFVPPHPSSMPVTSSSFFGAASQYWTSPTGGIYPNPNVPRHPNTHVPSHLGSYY
In short: (§1)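 After expression in yeast as GST fusions, human transcription factors were bound to glutathione beads, DNA-barcoded and mixed with a tag-only sample. The pools were incubated with 200 nmole of a 16-mer random double-stranded DNA library in Tris/NaCl/DTT/glycerol buffer (30 min, room temperature), washed and crosslinked with 0.1% formaldehyde. Proximity ligation with BsaI/T4 ligase ran for 1 h at 37 °C, before PCR amplification and sequencing on an Illumina NextSeq500. Binding signal is a hexamer's read frequency for a factor divided by its frequency for the tag-only sample.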

[2] = target: T2, ELK1 (Homo sapiens, UniProt P19419 1-428)
T2 sequence: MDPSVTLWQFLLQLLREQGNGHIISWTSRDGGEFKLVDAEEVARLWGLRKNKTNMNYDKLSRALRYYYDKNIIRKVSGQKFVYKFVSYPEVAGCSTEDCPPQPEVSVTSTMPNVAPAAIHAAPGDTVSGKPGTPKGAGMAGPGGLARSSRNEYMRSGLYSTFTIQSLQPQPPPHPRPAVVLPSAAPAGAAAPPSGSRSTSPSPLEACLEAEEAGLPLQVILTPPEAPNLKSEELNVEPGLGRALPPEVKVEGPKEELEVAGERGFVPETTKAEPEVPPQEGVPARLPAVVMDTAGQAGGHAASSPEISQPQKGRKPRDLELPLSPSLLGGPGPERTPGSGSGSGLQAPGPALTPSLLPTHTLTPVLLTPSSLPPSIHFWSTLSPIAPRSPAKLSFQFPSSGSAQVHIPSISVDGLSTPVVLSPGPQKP
In short: as §1

[3] = target: T3, GABPA (Homo sapiens, UniProt Q06546 1-454)
T3 sequence: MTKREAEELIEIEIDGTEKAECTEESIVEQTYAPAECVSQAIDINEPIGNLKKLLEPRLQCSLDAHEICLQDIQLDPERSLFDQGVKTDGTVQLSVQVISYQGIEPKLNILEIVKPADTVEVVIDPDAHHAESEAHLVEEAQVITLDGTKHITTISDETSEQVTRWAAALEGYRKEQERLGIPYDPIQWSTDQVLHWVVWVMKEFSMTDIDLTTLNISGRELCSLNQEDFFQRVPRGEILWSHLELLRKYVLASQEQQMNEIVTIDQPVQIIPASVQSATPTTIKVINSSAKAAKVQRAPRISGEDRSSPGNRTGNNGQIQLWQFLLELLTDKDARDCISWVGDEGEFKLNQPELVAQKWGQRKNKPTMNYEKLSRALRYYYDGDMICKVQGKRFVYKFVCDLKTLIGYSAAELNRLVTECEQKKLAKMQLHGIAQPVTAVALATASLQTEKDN
In short: as §1

[4] = target: T4, ERG (Homo sapiens, UniProt P11308 1-479)
T4 sequence: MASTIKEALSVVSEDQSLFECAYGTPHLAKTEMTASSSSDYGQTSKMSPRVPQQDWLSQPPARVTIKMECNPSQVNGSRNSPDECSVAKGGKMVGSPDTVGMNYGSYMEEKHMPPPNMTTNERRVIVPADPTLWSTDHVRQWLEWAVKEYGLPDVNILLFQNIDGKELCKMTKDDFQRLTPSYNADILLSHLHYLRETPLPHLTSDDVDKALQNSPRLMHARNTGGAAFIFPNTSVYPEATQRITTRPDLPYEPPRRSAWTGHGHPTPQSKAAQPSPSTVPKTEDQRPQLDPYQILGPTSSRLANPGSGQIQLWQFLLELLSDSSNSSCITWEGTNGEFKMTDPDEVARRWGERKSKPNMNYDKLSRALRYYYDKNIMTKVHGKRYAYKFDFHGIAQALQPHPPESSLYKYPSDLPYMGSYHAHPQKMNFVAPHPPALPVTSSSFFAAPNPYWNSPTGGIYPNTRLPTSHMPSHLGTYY
In short: as §1

[5] = target: ELF1 (Homo sapiens, UniProt P32519 1-619)
ELF1, sequence (P32519 whole entry): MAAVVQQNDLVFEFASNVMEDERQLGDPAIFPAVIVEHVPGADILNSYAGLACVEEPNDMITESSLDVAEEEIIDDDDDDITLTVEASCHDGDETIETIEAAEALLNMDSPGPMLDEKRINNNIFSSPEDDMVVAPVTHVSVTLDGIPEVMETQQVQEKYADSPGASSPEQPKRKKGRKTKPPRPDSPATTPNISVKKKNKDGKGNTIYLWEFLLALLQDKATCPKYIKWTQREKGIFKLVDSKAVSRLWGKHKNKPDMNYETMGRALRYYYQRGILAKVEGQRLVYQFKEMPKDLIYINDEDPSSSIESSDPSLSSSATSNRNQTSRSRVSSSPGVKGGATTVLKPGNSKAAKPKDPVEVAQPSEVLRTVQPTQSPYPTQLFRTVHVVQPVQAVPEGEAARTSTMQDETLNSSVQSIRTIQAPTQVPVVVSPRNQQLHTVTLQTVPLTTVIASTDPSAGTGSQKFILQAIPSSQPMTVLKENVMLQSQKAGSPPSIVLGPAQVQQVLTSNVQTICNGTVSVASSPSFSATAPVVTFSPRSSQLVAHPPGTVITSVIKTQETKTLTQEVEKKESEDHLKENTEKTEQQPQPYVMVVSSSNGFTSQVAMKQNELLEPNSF
In short: as §1

[6] = target: T5, EHF (Homo sapiens, UniProt Q9NZC4 1-300)
T5 sequence: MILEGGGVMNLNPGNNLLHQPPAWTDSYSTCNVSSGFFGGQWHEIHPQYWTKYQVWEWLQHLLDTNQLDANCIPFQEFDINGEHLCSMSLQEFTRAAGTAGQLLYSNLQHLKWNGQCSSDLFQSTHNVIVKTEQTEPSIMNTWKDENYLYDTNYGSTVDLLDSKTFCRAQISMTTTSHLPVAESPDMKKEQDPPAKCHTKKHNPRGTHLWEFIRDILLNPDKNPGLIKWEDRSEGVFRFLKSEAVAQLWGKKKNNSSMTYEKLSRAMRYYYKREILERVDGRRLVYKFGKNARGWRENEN
In short: as §1

[7] = target: SPI1 (Homo sapiens, UniProt P17947 1-270)
In short: as §1

[8] = target: SPIB (Homo sapiens, UniProt Q01892 1-262)
SPIB, sequence (Q01892 whole entry): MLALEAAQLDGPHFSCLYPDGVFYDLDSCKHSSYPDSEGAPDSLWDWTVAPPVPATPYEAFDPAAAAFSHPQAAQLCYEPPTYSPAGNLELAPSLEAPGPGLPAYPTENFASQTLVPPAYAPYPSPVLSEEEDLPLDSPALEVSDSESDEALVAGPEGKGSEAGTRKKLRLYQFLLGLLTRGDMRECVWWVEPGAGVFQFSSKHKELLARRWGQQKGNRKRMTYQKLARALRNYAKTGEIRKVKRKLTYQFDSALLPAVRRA
In short: as §1

[9] = target: T6, ELK3 (Homo sapiens, UniProt P41970 1-407)
T6 sequence: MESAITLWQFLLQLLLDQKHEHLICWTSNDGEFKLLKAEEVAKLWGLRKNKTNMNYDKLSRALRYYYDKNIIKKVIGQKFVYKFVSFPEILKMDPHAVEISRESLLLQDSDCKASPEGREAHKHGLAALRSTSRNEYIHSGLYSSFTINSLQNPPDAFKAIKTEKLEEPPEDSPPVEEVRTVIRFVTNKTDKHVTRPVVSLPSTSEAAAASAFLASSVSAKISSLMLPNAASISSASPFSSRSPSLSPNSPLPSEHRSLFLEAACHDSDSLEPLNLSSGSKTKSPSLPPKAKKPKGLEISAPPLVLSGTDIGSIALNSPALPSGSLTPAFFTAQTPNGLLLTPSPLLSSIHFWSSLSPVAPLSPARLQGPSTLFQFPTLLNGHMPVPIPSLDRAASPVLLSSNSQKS
In short: as §1

Row | Sequence | binding signal [1] | binding signal [2] | binding signal [3] | binding signal [4] | binding signal [5] | binding signal [6] | binding signal [7] | binding signal [8] | binding signal [9]
1 | ATATCG | 1.09 fold enrichment (6-mer frequency, TF over GST control) | 1.16 fold enrichment (6-mer frequency, TF over GST control) | 1.14 fold enrichment (6-mer frequency, TF over GST control) | 1.08 fold enrichment (6-mer frequency, TF over GST control) | 1.16 fold enrichment (6-mer frequency, TF over GST control) | 1.13 fold enrichment (6-mer frequency, TF over GST control) | 1.23 fold enrichment (6-mer frequency, TF over GST control) | 1.17 fold enrichment (6-mer frequency, TF over GST control) | 1.19 fold enrichment (6-mer frequency, TF over GST control)
2 | TTCGGT | 1.06 fold enrichment (6-mer frequency, TF over GST control) | 1.09 fold enrichment (6-mer frequency, TF over GST control) | 1.13 fold enrichment (6-mer frequency, TF over GST control) | 1.1 fold enrichment (6-mer frequency, TF over GST control) | 1.14 fold enrichment (6-mer frequency, TF over GST control) | 1.23 fold enrichment (6-mer frequency, TF over GST control) | 1.2 fold enrichment (6-mer frequency, TF over GST control) | 1.16 fold enrichment (6-mer frequency, TF over GST control) | 1.22 fold enrichment (6-mer frequency, TF over GST control)
3 | ATAAAA | 1.09 fold enrichment (6-mer frequency, TF over GST control) | 1.15 fold enrichment (6-mer frequency, TF over GST control) | 1.1 fold enrichment (6-mer frequency, TF over GST control) | 1.09 fold enrichment (6-mer frequency, TF over GST control) | 1.12 fold enrichment (6-mer frequency, TF over GST control) | 1.1 fold enrichment (6-mer frequency, TF over GST control) | 1.17 fold enrichment (6-mer frequency, TF over GST control) | 1.21 fold enrichment (6-mer frequency, TF over GST control) | 1.12 fold enrichment (6-mer frequency, TF over GST control)
4 | ATACCT | 1.13 fold enrichment (6-mer frequency, TF over GST control) | 1.18 fold enrichment (6-mer frequency, TF over GST control) | 1.07 fold enrichment (6-mer frequency, TF over GST control) | 1.05 fold enrichment (6-mer frequency, TF over GST control) | 1.13 fold enrichment (6-mer frequency, TF over GST control) | 1.08 fold enrichment (6-mer frequency, TF over GST control) | 1.04 fold enrichment (6-mer frequency, TF over GST control) | 1.1 fold enrichment (6-mer frequency, TF over GST control) | 1.08 fold enrichment (6-mer frequency, TF over GST control)
5 | TACCCT | 1.33 fold enrichment (6-mer frequency, TF over GST control) | 1.34 fold enrichment (6-mer frequency, TF over GST control) | 1.21 fold enrichment (6-mer frequency, TF over GST control) | 1.31 fold enrichment (6-mer frequency, TF over GST control) | 1.36 fold enrichment (6-mer frequency, TF over GST control) | 1.38 fold enrichment (6-mer frequency, TF over GST control) | 1.36 fold enrichment (6-mer frequency, TF over GST control) | 1.3 fold enrichment (6-mer frequency, TF over GST control) | 1.41 fold enrichment (6-mer frequency, TF over GST control)
6 | CTCTCG | 1.42 fold enrichment (6-mer frequency, TF over GST control) | 1.34 fold enrichment (6-mer frequency, TF over GST control) | 1.37 fold enrichment (6-mer frequency, TF over GST control) | 1.44 fold enrichment (6-mer frequency, TF over GST control) | 1.49 fold enrichment (6-mer frequency, TF over GST control) | 1.31 fold enrichment (6-mer frequency, TF over GST control) | 1.45 fold enrichment (6-mer frequency, TF over GST control) | 1.37 fold enrichment (6-mer frequency, TF over GST control) | 1.47 fold enrichment (6-mer frequency, TF over GST control)
7 | ATGTAA | 1.38 fold enrichment (6-mer frequency, TF over GST control) | 1.29 fold enrichment (6-mer frequency, TF over GST control) | 1.13 fold enrichment (6-mer frequency, TF over GST control) | 1.29 fold enrichment (6-mer frequency, TF over GST control) | 1.23 fold enrichment (6-mer frequency, TF over GST control) | 1.32 fold enrichment (6-mer frequency, TF over GST control) | 1.23 fold enrichment (6-mer frequency, TF over GST control) | 1.33 fold enrichment (6-mer frequency, TF over GST control) | 1.22 fold enrichment (6-mer frequency, TF over GST control)

Reference: paper PMC7862700, “An all-to-all approach to the identification of sequence-specific readers for epigenetic DNA modifications on cytosine”
